Reference: PubChem BioAssay (NCATS)
Inconclusive results are not listed. Where a call stands in place of a potency, no number is given. Activity calls are given as the source filed them. Calls come from the whole dose curve; as a rule, active = well fitted inhibition curve with a large enough effect; inconclusive = small, poorly fitted or top-dose-only effect; inactive = flat fitted curve, though single readings scatter.

What was measured:
[1] = target: Glutathione peroxidase 1 (Homo sapiens) (UniProt P07203); assay: Primary qHTS Assay for Inhibitors of Recombinant Selenoprotein Glutathione Peroxidase 1 (GPX1) (AID 1845191); note: nearly all actives have a fitted effect of over 65% in size
In short: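 GR-coupled assay: compounds preincubated 30 min at room temperature with GPX1, then reaction started with CHP; final 10 nM GPX1, 1 mM GSH, 0.5 mM CHP, 0.5 mM NADPH, 100 nM GR, 0.01% BSA, pH 7.5 Tris buffer. NADPH fluorescence (340/450 nm) read at 0 and 15 min.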

[2] = target: Luciferin 4-monooxygenase (Photinus pyralis) (UniProt P08659); assay: Primary firefly luciferase (FLuc) qHTS assay for identification of artifact compounds. (AID 1845220); conditions: outcome: dose series up to 54.1 µM; note: nearly all actives have a fitted effect of over 60% in size
In short: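 D-luciferin and ATP (10 uM each, final) in Tris acetate buffer pH 7.6 were incubated with compounds for 15 min at room temperature. The reaction was started with 10 nM Photinus pyralis luciferase and luminescence read after 5 min. Percent inhibition was fitted to a 4-parameter Hill equation.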

[3] = test system: Nanoluciferase (engineered Oplophorus gracilirostris luciferase); assay: Primary Nanoluciferase (NLuc) qHTS assay for identification of artifact compounds. (AID 1845222); note: series mostly up to about 54 µM
In short: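 Diluted conditioned medium from NLuc-expressing S16 cells treated with compounds for 15 min at room temperature, then Nano-Glo substrate added; luminescence read after 5 min. Percent inhibition versus no-enzyme and DMSO controls fitted to 4-parameter Hill equation.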

[4] = target: Phospholipid hydroperoxide glutathione peroxidase GPX4 (Homo sapiens) (UniProt P36969); assay: Primary qHTS Assay for Inhibitors of Recombinant Selenoprotein Glutathione Peroxidase 4 (GPX4) (AID 1845192); note: nearly all actives have a fitted effect of over 65% in size; note: potency is the fitted concentration of half-maximal effect
In short: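 GR-coupled assay: recombinant GPX4 preincubated 30 min with compound at room temperature; final 200 nM GPX4, 1 mM GSH, 0.5 mM cumene hydroperoxide, 0.5 mM NADPH, 100 nM GR, 0.01% BSA, pH 7.5 Tris. NADPH fluorescence (340/450 nm) read at 0 and 15 min.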

Phospholipid hydroperoxide glutathione peroxidase GPX4 (Homo sapiens), sequence (P36969 whole entry, looked up): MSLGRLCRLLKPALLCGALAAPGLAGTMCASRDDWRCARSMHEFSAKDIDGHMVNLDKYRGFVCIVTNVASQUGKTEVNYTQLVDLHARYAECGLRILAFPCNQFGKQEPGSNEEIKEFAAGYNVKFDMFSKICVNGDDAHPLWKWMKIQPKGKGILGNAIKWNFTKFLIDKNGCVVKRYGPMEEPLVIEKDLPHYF
Glutathione peroxidase 1 (Homo sapiens), sequence (P07203 whole entry, looked up): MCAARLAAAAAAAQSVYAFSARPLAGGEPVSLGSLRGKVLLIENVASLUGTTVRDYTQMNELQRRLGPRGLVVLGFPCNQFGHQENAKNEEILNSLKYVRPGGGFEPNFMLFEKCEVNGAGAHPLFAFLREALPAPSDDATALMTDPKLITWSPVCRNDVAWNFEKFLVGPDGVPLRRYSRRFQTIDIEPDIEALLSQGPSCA

CC(C)(C)NC(=O)[C@@H]1CN(Cc2cccnc2)CCN1C[C@@H](O)C[C@@H](Cc1ccccc1)C(=O)N[C@H]1c2ccccc2C[C@H]1O
Potency [1]: inactive | outcome [2]: inactive | Potency [3]: inactive

Cc1ncc(CSSCc2cnc(C)c(O)c2CO)c(CO)c1O
Potency [4]: inactive

COC1=CC(=O)C[C@@H](C)[C@]12Oc1c(Cl)c(OC)cc(OC)c1C2=O
Potency [4]: inactive

C[C@@H]1C[C@H]2[C@@H]3CCC4=CC(=O)C=C[C@]4(C)[C@@]3(F)[C@@H](O)C[C@]2(C)[C@H]1C(=O)CO
Potency [4]: inactive

CN1[C@@H]2CC[C@H]1CC(OC(=O)c1c[nH]c3ccccc13)C2 (some centres not stated)
Potency [4]: inactive | outcome [2]: inactive | Potency [3]: inactive

Cc1ccc(C(=O)C(C)CN2CCCCC2)cc1 (configuration not stated)
outcome [2]: inactive | Potency [3]: inactive

O=c1c(-c2ccccc2)c1-c1ccccc1
Potency [4]: inactive

O=c1[nH]c(=O)n([C@H]2C[C@H](O)[C@@H](CO)O2)cc1C(F)(F)F
Potency [4]: inactive

Cc1ccnc(NS(=O)(=O)c2ccc(N)cc2)n1
Potency [4]: inactive

CN1CCCC(CC2c3ccccc3Sc3ccccc32)C1 (configuration not stated)
Potency [4]: inactive

CCCCOc1ccc(OCCCN2CCOCC2)cc1
Potency [4]: inactive

C[C@H](CCC(=O)O)[C@H]1CC[C@H]2[C@@H]3C(=O)C[C@@H]4CC(=O)CC[C@]4(C)[C@H]3CC(=O)[C@]12C
Potency [4]: inactive

OC[C@H]1O[C@H](O[C@]2(CCl)O[C@H](CCl)[C@@H](O)[C@@H]2O)[C@H](O)[C@@H](O)[C@H]1Cl
Potency [4]: inactive | outcome [2]: inactive | Potency [3]: inactive

CN(C/C=C/c1ccccc1)Cc1cccc2ccccc12
Potency [4]: inactive

O=C1c2ccccc2C(=O)C1c1ccccc1
Potency [4]: inactive

CN(C)CC/C=C1/c2ccccc2COc2ccc(CC(=O)O)cc21
Potency [4]: inactive

C[C@@H](CN(C)C)CN1c2ccccc2Sc2ccccc21
Potency [4]: inactive

CCCCS(=O)(=O)N[C@@H](Cc1ccc(OCCCCC2CCNCC2)cc1)C(=O)O
Potency [1]: inactive | outcome [2]: inactive | Potency [3]: inactive

C[C@]12CCC(=O)C=C1CC[C@H]1[C@@H]3CC[C@](O)(C(=O)CO)[C@@]3(C)C[C@H](O)[C@@]12F
Potency [4]: inactive

CCOC(=O)n1ccn(C)c1=S
Potency [4]: inactive

CCCCc1nc(Cl)c(CO)n1Cc1ccc(-c2ccccc2-c2nn[nH]n2)cc1
Potency [4]: inactive

CCCCOc1ccc(C(=O)CCN2CCCCC2)cc1
Potency [4]: inactive

O=C1OCCN1/N=C/c1ccc([N+](=O)[O-])o1
Potency [4]: inactive

C[C@H]1C[C@H]2[C@@H]3CCC4=CC(=O)C=C[C@]4(C)[C@@]3(Cl)[C@@H](O)C[C@]2(C)[C@@]1(O)C(=O)CO
Potency [4]: inactive

CCN(CCCCOC(=O)c1ccc(OC)c(OC)c1)C(C)Cc1ccc(OC)cc1 (configuration not stated)
Potency [4]: inactive

CC(=O)CC(c1ccc([N+](=O)[O-])cc1)c1c(O)c2ccccc2oc1=O (configuration not stated)
Potency [4]: inactive

Cc1nc2n(c(=O)c1CCN1CCC(c3noc4cc(F)ccc34)CC1)CCC[C@H]2O
outcome [2]: inactive | Potency [3]: inactive

COc1cccc2c1C(=O)c1c(O)c3c(c(O)c1C2=O)C[C@@](O)(C(=O)CO)C[C@@H]3O[C@H]1C[C@H](N)[C@H](O)[C@H](C)O1
Potency [4]: inactive

O=C(O)CCCCC(=O)O
Potency [4]: inactive

C/C=C(/C(=C/C)c1ccc(O)cc1)c1ccc(O)cc1
Potency [4]: inactive

O=C(OCCOCCO)c1ccccc1Nc1cccc(C(F)(F)F)c1
Potency [4]: inactive | outcome [2]: inactive | Potency [3]: inactive

CCCCCCc1ccc(O)cc1O
Potency [4]: inactive

Nc1ccn([C@@H]2O[C@H](CO)[C@@H](O)C2(F)F)c(=O)n1
Potency [4]: inactive | outcome [2]: inactive | Potency [3]: inactive

CC(C)COC(=O)OCN1C(=O)CN(CCN2CC(=O)N(COC(=O)OCC(C)C)C(=O)C2)CC1=O
Potency [4]: inactive

CC(=O)OCC(=O)[C@@]1(OC(C)=O)[C@@H](C)C[C@H]2[C@@H]3C[C@H](F)C4=CC(=O)C=C[C@]4(C)[C@@]3(F)[C@@H](O)C[C@@]21C
Potency [4]: inactive

O=C(OCC(O)CO)c1ccccc1Nc1ccnc2cc(Cl)ccc12 (configuration not stated)
Potency [4]: inactive

Cc1c(N(C)CS(=O)(=O)O)c(=O)n(-c2ccccc2)n1C
Potency [4]: 2 µM (active)

CCCCCCCCCCCCCCCCCC(=O)OCC(O)CO (configuration not stated)
Potency [4]: inactive
